This is an account of results in PubChem BioAssay AID686971 (National Center for Advancing Translational Sciences (NCATS), 2013).

SMILES strings stand for the structures. In all, about 360,000 compounds went through this assay and about 7,500 (2.1%) were called active. A call without a number means that no potency is given here. Roughly 8% stayed inconclusive and do not appear here. The call rests on the fitted dose curve; in most records, active means well fitted cell-killing curve with a large enough effect; inconclusive means small, poorly fitted or top-dose-only effect, or effect the other way, or another doubt; inactive means no such curve, though single readings can be large or run the other way. For the sample, actives were picked, then their nearest neighbours and some compounds at random.
Potency means the concentration at half of the fitted maximal effect.

This test in a line: qHTS for induction of synthetic lethality in tumor cells producing 2HG: qHTS for the HT-1080-IDH1KD cell line. The note with it: HT-1080 IDH1 knockdown viability, ATP luminescence, 48 h; series mostly up to 46.1 µM. In a few lines:
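After a 2 h attachment period, IDH1KD HT-1080 cells took pin-transferred compound for 48 h at 37 °C; ATP-based luminescence after 10 min room-temperature reagent incubation reported viability.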
(In general: Quantitative high-throughput screening tests each substance at several concentrations.)
Turning to `CCCCCn1nnnc1C1c2ccccc2C(=O)N1Cc1ccco1` (centres undefined), the Potency entry was “inactive”.

In the case of `COc1ccc(S(=O)(=O)N2CCCCC2c2cc(C(=O)NCc3ccc(F)cc3)no2)cc1` (centres undefined), the Potency result was “inactive”.

Consider `Cc1ccc(-c2ccc(C3=CC(=O)CC(C)(C)C3=O)cc2)cc1`, for which the Potency result is “inactive”. As for `COC(=O)c1ccc(-c2c(-c3ccccc3)ncc3cc(OC)c(OC)cc23)cc1`, the Potency result was “inactive”.

Take `Cc1ccc(S(=O)(=O)Oc2ccc(/C=N/NC(=O)c3ccncc3)cc2)cc1`: the Potency entry was “inactive”. As to `Cc1cc(Nc2ccc(C)c(C)c2)n2ncnc2n1`, the Potency entry is “inactive”. Take `COc1ccccc1CNC(=O)c1cc(=O)c2ccccc2o1`: the Potency entry is “inactive”.

With `Cc1nc2ccccc2nc1CC(O)(c1ccccc1)c1ccccc1`, the Potency result is “inactive”.

With `CC1(C(=O)NS(=O)(=O)Cc2cccc(Cl)c2)CCN1C(=O)Cc1ccccc1` (centres undefined), the Potency result is “inactive”.

As for `COC(=O)C[C@H]1C=C[C@H](NC(=O)c2ccc(F)cc2)[C@@H](CO)O1`, the Potency result is “inactive”. Next, `O=C(CCCn1c(=O)[nH]c2cc(Cl)ccc2c1=O)NCCN1CCN(c2ccccc2)CC1`: “inactive”; `Cc1cc(C)nc(Nc2n[nH]c(-c3ccccc3N)n2)n1`: 32.6 µM (active).

Turning to `CCc1nc(C)cn1S(=O)(=O)c1cc([N+](=O)[O-])ccc1Cl`, the Potency was 3.26 µM (active). Next, `COc1ccc(NC(=O)NCc2ccc3c(c2)OCO3)c(OC)c1`: “inactive”; `C[N+](C)(C)CCNC(=O)c1c[nH]c2ccccc12`: “inactive”. The value for `C=CCc1ccc(OCCOc2cccc(/C=N/n3cnnc3)c2)c(OC)c1` was “inactive”; that for `Cc1ccc(NC(=O)c2cccs2)cc1S(=O)(=O)N(C)C` was “inactive”; that for `Cn1c(Nc2ccc(F)cc2)nc2cc(-c3ccsc3)sc2c1=O` was “inactive”.

For `CCCCC(=O)N(C)c1c(CC)nc2c(OCc3ccc(S(C)(=O)=O)cc3)cccn12`, the Potency entry was “inactive”. Consider `O=c1c2sccc2nc(SCc2cc(=O)n3ccccc3n2)n1-c1ccc(Br)cc1`, for which the Potency entry was “inactive”. Take `O=C(Nc1ccc(Cl)cc1)N1CCc2[nH]c3ccccc3c2C1`: the Potency result is “inactive”. `O=C(NNC(=O)c1ccccc1O)c1ccccc1O`: the Potency is 9.2 µM (active).

Turning to `CC1=C(C(=O)N2CCOCC2)CC(CC(=O)NCc2cccc3ccccc23)C(=O)N1CCC1=CCCCC1` (centres undefined), the Potency entry was “inactive”. Take `C[C@H](CO)N1C[C@H](C)[C@@H](CN(C)S(=O)(=O)c2ccc(Oc3ccccc3)cc2)OCc2cn(nn2)CCCC1=O`: the Potency result was “inactive”. Take `C[C@H]1CN(c2ccc(Br)cc2)C(=O)[C@@H]1CC(=O)Nc1ccc(Br)cc1`: the Potency entry was “inactive”. The value for `CC(=O)Oc1ccc2c(c1)C(=O)c1ccccc1C2=O` was “inactive”; that for `O=C(NCc1cccnc1)Nc1ccccc1F` was “inactive”. Consider `O=CNc1cc(-c2ccc(C(=O)N3CCOCC3)cc2)cn2c(-c3ccc(F)cc3)cnc12`, for which the Potency was 13 µM (active). For `Cc1ccc(CN2CCC(n3nccc3NC(=O)CCCc3ccccc3)CC2)o1`, the Potency result is “inactive”.

Consider `CCOC(=O)c1cc(C)nc(S(C)(=O)=O)c1C#N`, for which the Potency is 20.6 µM (active). Next, `C=CCN1CCN(c2ccncc2S(=O)(=O)N2CCN(C)CC2)CC1`: “inactive”; `CSc1nc(-c2ccccc2)nc(C(Cl)Cl)n1`: 18.4 µM (active); `Cc1csc(=O)n1CCC(=O)OCC(=O)Nc1ccc(N2CCOCC2)cc1`: “inactive”. As for `CCn1c(SCC(=O)N2CCCC2=O)nc2ccccc21`, the Potency entry was “inactive”. Next, `Cc1cc(C)nc(SCc2ccccc2C#N)n1`: “inactive”; `COc1ccc(NC2CCCN(C(=O)c3ccccc3-c3ncc[nH]3)C2)cc1` (centres undefined): “inactive”. The value for `O=C(Nc1cc(Br)ccc1F)c1nc[nH]c1C(=O)NCc1ccccc1` was “inactive”; that for `COC(=O)Nc1nc2ccc(Sc3ccccc3)cc2[nH]1` was 0.82 µM (active); that for `CC(Oc1ccc(Br)cc1)C(=O)NC1CCCCCC1` (centres undefined) was “inactive”. `O=C(COc1cccc(Cl)c1)NCc1ccccc1`: the Potency entry was “inactive”.

With `Nc1nc2c(ncn2[C@@H]2O[C@H](CNCc3ccc(OCCCN4CCOCC4)cc3)[C@@H](O)[C@H]2O)c(=O)[nH]1`, the Potency entry is “inactive”.

Consider `COc1cccc(-c2cc(NC(C)=O)c3ncc(-c4cccc(C(C)=O)c4)n3c2)c1`, for which the Potency result is “inactive”. Regarding `Cc1cc(C(C)(C)C)cc(C)c1N`, the Potency entry was “inactive”. On to `CCc1cccc(CC)c1N1C(=O)CC(Sc2ccccc2N)C1=O` (centres undefined), for which the Potency entry is “inactive”. For `OC[C@@H]1CN(Cc2cccs2)C[C@H](n2cnc3c(NC4CCCC4)ncnc32)O1`, the Potency result is “inactive”.

On to `CCCCN1C[C@H](c2ccc(Br)cc2)[C@@H](CC(=O)Nc2ccc(Br)cc2)C1=O`, for which the Potency result is “inactive”.

In the case of `Cc1ccc(-c2cnc(C(O)c3cccc(C)c3C)[nH]2)cc1` (centres undefined), the Potency entry was “inactive”. Consider `CC[n+]1cc(C)ccc1/C=C/c1ccc(N(C)C)cc1`, for which the Potency was 7.31 µM (active). Turning to `O=C1/C(=C\c2cccnc2)CN(Cc2ccccc2)C/C1=C\c1cccnc1`, the Potency was 1.84 µM (active). In the case of `COc1ccc(-n2c(-c3ccc(Cl)cc3)n[nH]c2=S)c(OC)c1`, the Potency entry is “inactive”. The value for `O=C(NCC(F)(F)F)c1ccc(S(=O)(=O)NCCc2ccc3c(c2)OCCO3)cc1` was “inactive”; that for `O=[N+]([O-])c1c(NCCO)cc(Sc2nc3ccccc3s2)c2nonc12` was 3.16 µM (active). In the case of `COc1cccc(/C=N/NC(=O)CNC(=O)c2ccc(S(=O)(=O)N3CCOCC3)cc2)c1OC`, the Potency result was “inactive”.

Consider `Cc1ccc(C(=O)Nc2ccc(NC(=O)c3cccs3)cc2)c(C)c1`, for which the Potency is 16.4 µM (active). Next, `COc1ccc(CCn2c3c(c(=O)[nH]c2=S)CN(C(C)C)CN3)cc1OC`: “inactive”; `C[C@H](CO)N1C[C@H](C)[C@H](CN(C)C(=O)c2ccncc2)OCc2ccccc2-c2c(n(C)c3ccccc23)C1=O`: “inactive”.

For `COc1ccc(NC(=O)CCCNC(=O)Cn2cnc3sc4c(c3c2=O)CCCC4)cc1OC`, the Potency entry was “inactive”. Turning to `O=C(Nc1cccc2ccccc12)c1[nH]c(-c2ccccc2)c2c1C(=O)N(C1CC1)C2=O`, the Potency result was “inactive”. On to `CC(=O)N/N=C(\C)c1ccc(Br)cc1Br`, for which the Potency result was “inactive”. Next, `CCCC(=O)N1CCC1(C)C(=O)NS(=O)(=O)c1ccc(Cl)cc1` (centres undefined): “inactive”; `CC(=O)NN=C(C)c1ccc(NC(=O)C2CC2)cc1`: “inactive”. The value for `CC1(C(=O)NS(=O)(=O)c2cccc(OC(F)F)c2)CCN1C(=O)C1CC1` (centres undefined) was “inactive”; that for `Cc1ccc(Nc2nc(-c3ccc(O)cc3O)cs2)nc1` was 1.84 µM (active); that for `CNC[C@H]1OCc2cnnn2CCCC(=O)N([C@H](C)CO)C[C@@H]1C` was “inactive”.
